# Most compounds without a hit are left out; they make up all but 12% or so of the library.
# PLK1 PBD inh = PLK1 (human) polo-box domain binding inhibition | P53350 | Plk1 PBD binding of FITC phosphopeptide, fluorescence polarization | Potency, µM, for the others: max response, negative = inhibition, usual class: inhibitors | 360,000 tested, 2.8% active; also: series mostly up to about 57 µM; % is scaled to controls: 0 for no effect and ±100 for the full control effect; nearly all actives have a fitted effect of over 65% in size
# G9a block = inhibitors of human histone lysine methyltransferase G9a. Q96KQ7. G9a H3K9 monomethylation, AlphaScreen, 2 h. Potency, µM (doses to about 102 µM), for inactives: top-dose activity, negative = inhibition, most hits filed as inhibitors. 350,000 tested, 8.8% active. AID 504332; also: % is scaled to controls: 0 for no effect and ±100 for the full control effect; nearly all actives have a fitted effect of over 75% in size
# Target sequence (Q96KQ7 913-1193 limits assumed): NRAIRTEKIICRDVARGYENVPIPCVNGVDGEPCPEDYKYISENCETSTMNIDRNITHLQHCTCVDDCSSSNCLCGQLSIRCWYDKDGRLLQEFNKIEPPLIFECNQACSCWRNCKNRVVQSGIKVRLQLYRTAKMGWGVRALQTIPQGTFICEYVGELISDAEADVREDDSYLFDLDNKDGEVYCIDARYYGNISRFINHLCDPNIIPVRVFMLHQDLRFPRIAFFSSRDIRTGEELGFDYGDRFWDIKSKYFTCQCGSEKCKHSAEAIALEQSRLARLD
#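 Compounds were preincubated with 20 nM G9a for 15 min, after which biotinylated H3K9 peptide (500 nM) and SAM (20 uM) started a 2 h room-temperature reaction. Monomethylated product was quantified by antibody-based AlphaScreen chemiluminescence.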
# JMJD2A Tudor = inhibitors of human JMJD2A Tudor domain; O75164; AlphaScreen JMJD2A-Tudor / H3K4me3 peptide binding; Potency, µM (series often up to 114 µM), inactives show at the highest dose activity change, negative = inhibition, actives largely listed as inhibitors; 390,000 tested, 4.4% active; also: % is scaled to controls: 0 for no effect and ±100 for the full control effect; nearly all actives have a fitted effect of over 50% in size
# Sfp inh = inhibitors of Bacillus subtilis Sfp phosphopantetheinyl transferase | Q9F4F7 | Biochemical Sfp PPTase activity, qHTS | Potency, µM, without a hit: largest response in the series, negative = inhibition, usual class: inhibitors | 310,000 tested, 3.5% active | AID 1490;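 also: the enzyme is Sfp with the accession as filed and its product quenches rhodamine fluorescence; 0% = enzyme reaction without inhibitor and -100% = no enzyme wells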
#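 Fluorescence-quenching assay: 15 nM Sfp-PPTase preincubated 15 min at room temperature with compound, then 5 uM rhodamine-CoA and 12.5 uM BHQ-2-labelled YbbR peptide added. Fluorescence (ex 525/em 598 nm) read at start and after 30 min; difference gives rate.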
# BAZ2B block = BAZ2B (human) inhibition; AID 504333; Potency, µM (titrated, usually from 114 µM), for inactives: at the highest dose activity change, negative = inhibition, hits mostly inhibitors; 360,000 tested, 4.4% active; AlphaScreen BAZ2B-H3K14Ac peptide displacement; Q9UIF8; also: % is scaled to controls: 0 for no effect and ±100 for the full control effect; nearly all actives have a fitted effect of over 60% in size
#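 Inhibition is scored as reduced AlphaScreen emission. The BAZ2B/b-H3(5-23)K14Ac complex (50 nM each) in PBS pH 7.4, 0.01% Tween-20 meets compound (up to 110 uM) for 30 min at RT before bead addition.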
# HP1b chromo inh = HP1-beta chromodomain-methylated histone interaction inhibition; Potency, µM (top dose mostly 114 µM), inactives show at the highest dose activity change, negative = inhibition, usual class: inhibitors; AlphaScreen HP1-beta / biotin-H3K9me3 peptide binding; P83916; 390,000 tested, 0.56% active; AID 540317; also: nearly all actives have a fitted effect of over 70% in size
# Target sequence (P83916 whole entry, looked up): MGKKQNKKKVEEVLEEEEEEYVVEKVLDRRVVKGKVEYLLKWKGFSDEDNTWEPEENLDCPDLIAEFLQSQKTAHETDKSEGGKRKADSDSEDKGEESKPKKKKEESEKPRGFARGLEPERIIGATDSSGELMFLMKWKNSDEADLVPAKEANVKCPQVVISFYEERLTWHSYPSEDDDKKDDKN
#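 HP1-beta protein (50 nM final) preincubated 30 min at room temperature with biotinylated H3(1-18)K9me3 peptide (50 nM) in PBS pH 7.4, 0.01% Tween-20, then compound added for 30 min. AlphaScreen streptavidin donor/nickel chelate acceptor beads (10 ug/mL final), 30 min dark, luminescence read.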
# The depositor's hits bear a star; ? = inconclusive; . = no result given; [ ] = dose if it differs, or a comment. Calls follow the shape of the dose curve; as a rule, active = well fitted curve in the direction sought with a large enough effect; inconclusive = small, poorly fitted or top-dose-only effect, or another doubt; inactive = no such curve, though single readings can be large; an effect the other way counts as inactive or inconclusive. Potency is read from the fitted curve at half-maximal effect.
SMILES,PLK1 PBD inh,G9a block,JMJD2A Tudor,Sfp inh,BAZ2B block,HP1b chromo inh
CC(=O)N1CCc2c(sc(NC(=O)CCS(=O)(=O)c3ccc(C)cc3)c2C#N)C1,-9%,-47%,-11%,.,-3%,31%
CCNC(=S)N/N=C(\C)c1ccc2ccccc2c1,.,?,.,2%,35µM*,.
O=CN1CCN(S(=O)(=O)c2ccc(S(=O)(=O)NC3CCCCC3)cc2)CC1,-4%,45µM*,-1%,-4%,7%,6%
CCc1cccc(OCC(=O)Nc2ccc(S(=O)(=O)Nc3ccccn3)cc2)c1,1%,.,-14%,10%,?,35%
CCCCOCC1CN(c2ccccc2)C(=O)CS1 (centres undefined),-13%,-1%[59 µM],-11%,3%,-9%,29%
COc1ccccc1Nc1cc2ccccc2c(=O)[nH]1,.,.,79µM*,.,.,.
COC(=O)[C@]1(C)N[C@H](CN(C)S(=O)(=O)c2ccc(C)cc2)[C@@H]2C(=O)N(C)C(=O)[C@@H]21,-11%,.,79µM*,.,.,20%
O=C1CN(C(=O)COc2ccc(Cl)cc2)C(c2ccccc2)c2cc(Br)ccc2N1 (centres undefined),.,-32%[59 µM],-25%,.,-16%,24%
CCC(CO)Oc1cc(NCc2cccc(OC)c2)c2ncn(C(C)C)c2c1 (centres undefined),-10%,.,?,.,.,15%
Cc1ccc(-c2n[nH]c(=S)n2/N=C/c2ccc(C)o2)cc1,-12%,0.89µM*,25µM*,71µM*,?,3%
Cc1cc(-c2csc(N)n2)c(C)n1CCC(C)C,-15%,10µM*,50µM*,50µM*,?,-31%
CC1C(c2ccc3c(c2)OCO3)c2cc3c(cc2OC1N1CCOCC1)OCO3 (centres undefined),-4%,.,18µM*,.,.,?
COc1cc(OC)c(OC)cc1CN1CCN(Cc2cccc(F)c2)CC1,-5%,?,56µM*,10%,-31%,-15%
Cc1ccn2c(Nc3ccc4c(c3)OCCO4)c(-c3cccs3)nc2c1,.,14µM*,?,.,25µM*,?
CCOC(=O)c1cc(C#N)c(N2CCN(c3ccc(OC)cc3)CC2)[nH]c1=O,-10%,5µM*,-27%,5%,?,5%
O=C(O)/C=C/C(=O)Nc1ccc(Cl)c(C(=O)O)c1,6%,?,-15%,-2%,?,33%
O=[N+]([O-])c1cccc(-c2nc(-c3ccccc3)no2)c1,19µM*,.,-30%,-3%,-11%,-21%
O=C(CC(c1ccccc1)c1cc(Br)ccc1O)NCC1(c2ccccc2)CCCC1 (centres undefined),.,-23%[59 µM],-31%,.,?,-7%
CCOc1cc(/C=C2\C(=O)N(Cc3ccco3)C(C)=C2C(=O)OC)ccc1O,2%,8.9µM*,18µM*,20µM*,50µM*,20µM*
O=c1cc(CN2CCCCCCC2)c2ccccc2o1,-4%,.,.,.,.,.
CCC1(C)Nc2ccccc2C(=O)N1O (centres undefined),-9%,50µM*,?,-8%,-10%,5%
Cc1ccccc1OCC(=O)OCc1cc(=O)n2nc(C3CC3)sc2n1,.,8%[59 µM],5%,.,-4%,39%
CCN(CC)S(=O)(=O)c1ccc(OC)c(-n2cnnn2)c1,-12%,1%[59 µM],-3%,-10%,-6%,55%
COC(=O)CCC(=O)c1ccn(S(=O)(=O)c2ccccc2)c1,-1%,-26%,-10%,1%,-21%,24%
COc1cc(CNCc2cc(OC)ccc2OC)cc(OC)c1,8%,25µM*,28µM*,-5%,?,?
CCOc1ccc(-c2cc3c(=O)n(Cc4nc(-c5cccc(OC)c5OC)oc4C)ccn3n2)cc1Cl,.,-1%[59 µM],-10%,.,1%,17%
O=C1NC2=C(CCc3ccccc32)C(c2ccccc2)N1 (centres undefined),-23%,45µM*,-17%,8%,-3%,45%
Cc1cccc2sc(N(CCCN(C)C)C(=O)COc3ccccc3)nc12,.,?,?,.,-15%,29%
CS(=O)(=O)c1ccc(C(=O)OCC(=O)N2CCCC2)cc1[N+](=O)[O-],.,.,-19%,.,.,37%
Cc1ccccc1Nc1cc(C)c2c(O)cccc2n1,0%,?,?,-20%,?,15%

# Screens (PubChem)
